PNC assembly inh – blocks assembly of the perinucleolar compartment. PC3M PTB-GFP, PNC prevalence imaging, 16 h; stronger effect = lower value. activity change (PNC), negative = inhibition, % at 10 µM. 3.1% of 140,000 active;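 active = readout at or below -70, meaning at least 70% loss of cells showing the perinucleolar compartment, a nuclear body marking cancer cells; inconclusive = readout between -30 and a set limit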;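 also: plate controls were DMSO wells for no effect and camptothecin positive control wells for full effect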
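Compounds are pinned in duplicate onto adhered PC3M cells stably expressing GFP-tagged PTB and incubated 16 h at 37 C. Cells are then fixed, nuclei stained with Hoechst, and PNC-positive cells counted.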
HPGD block – HPGD (human) dehydrogenase inhibition | P15428 | purified HPGD, NADH fluorescence kinetic, PGE2 substrate | Potency, µM, without a hit: at the top dose activity change, negative = inhibition, usual class: inhibitors | 4.3% of 150,000 active; active = well fitted inhibition curve with a large enough effect, not every such curve was filed as active; inconclusive = small, poorly fitted or top-dose-only effect, or another doubt; inactive = no such curve, though single readings can be large or run the other way; also: potency is read from the fitted curve at half-maximal effect
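20 nM HPGD preincubated 15 min at room temperature with compound in 50 mM Tris-HCl pH 8, 0.01% Tween 20. Started with 1 mM NAD+ and 30 uM prostaglandin E2; NADH fluorescence (360/450 nm) read 5 times over 30-s intervals, last minus first.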
12-hLO inh – 12-hLO (ALOX12) enzyme inhibition. P18054. purified 12-hLO, xylenol orange hydroperoxide absorbance. Potency, µM (titrated, usually from 57.1 µM), without a hit: at the highest dose activity change, negative = inhibition, most hits filed as inhibitors. 0.12% of 150,000 active; also: potency is read from the fitted curve at half-maximal effect; nearly all actives have a fitted effect of over 55% in size
Target sequence (P18054 whole entry, looked up): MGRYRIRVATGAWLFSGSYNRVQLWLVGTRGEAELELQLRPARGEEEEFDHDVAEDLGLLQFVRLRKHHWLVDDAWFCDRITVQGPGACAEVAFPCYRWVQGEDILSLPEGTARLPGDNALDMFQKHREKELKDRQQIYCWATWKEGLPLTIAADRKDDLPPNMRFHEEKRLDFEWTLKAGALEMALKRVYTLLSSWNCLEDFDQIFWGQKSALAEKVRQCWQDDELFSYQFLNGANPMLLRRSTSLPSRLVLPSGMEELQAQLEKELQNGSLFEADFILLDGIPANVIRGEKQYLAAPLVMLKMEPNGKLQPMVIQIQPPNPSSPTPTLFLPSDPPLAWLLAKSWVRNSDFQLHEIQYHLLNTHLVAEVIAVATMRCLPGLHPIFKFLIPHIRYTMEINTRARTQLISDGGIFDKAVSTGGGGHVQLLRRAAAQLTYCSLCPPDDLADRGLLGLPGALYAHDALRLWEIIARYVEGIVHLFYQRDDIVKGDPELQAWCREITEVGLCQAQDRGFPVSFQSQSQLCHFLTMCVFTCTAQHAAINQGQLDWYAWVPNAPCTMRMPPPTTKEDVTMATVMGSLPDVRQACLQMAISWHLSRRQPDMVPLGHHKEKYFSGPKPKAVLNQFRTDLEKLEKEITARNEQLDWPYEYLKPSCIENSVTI
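150 nM 12hLO, 25 mM Hepes pH 7.0 + 0.01% Triton X-100; cpd preinc 15 min RT; 40 uM arachidonic acid, 30 min RT; Fe-XO 30 min; A573/A405 ratio as read-out.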
IMPase Li cell – IMPase inhibition in cells with lithium potentiation; CHO-M1 cells, IP1 TR-FRET (IP-One), carbachol + lithium; Potency, µM (titrated, usually from 59.4 µM), inactives show at the top dose activity, negative = IMPase inhibition, usual class: inhibitors; 0.35% of 210,000 active;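 also: IP1 builds up when IMPase is blocked and the TR-FRET signal falls; potency is read from the fitted curve at half-maximal effect; plate controls were basal vehicle for no effect and high inhibitor control for full effect; nearly all actives have a fitted effect of over 50% in size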
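CHO cells stably expressing M1 receptor (2000/well, cultured 16–30 h) treated 30 min at 37C with compound plus low lithium. Cytosolic IP1 by TR-FRET (665/620 ratio and 620 channel) after 10 min lysis; AC50 by Hill fit.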
ALDH1A1 inh – blocks purified human ALDH1A1 activity; Potency, µM (series often up to 75.3 µM), for the others: at the highest dose activity, negative = inhibition, most hits filed as inhibitors; AID 1030; P00352; 7.3% of 220,000 active; Purified ALDH1A1, NADH fluorescence, propionaldehyde substrate; active = well fitted inhibition curve with a large enough effect, not every such curve was filed as active; inconclusive = small, poorly fitted or top-dose-only effect, or another doubt; inactive = no such curve, though single readings can be large or run the other way;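 also: potency is read from the fitted curve at half-maximal effect; plate controls were no enzyme wells and a reference inhibitor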
IMPase inh – cell-permeable inhibitors of inositol monophosphatase (IMPase); P97697; CHO-M1 cells, IP1 accumulation, HTRF TR-FRET ratio; inhibition (IP1 accumulation), % at 46.1 µM; 120,000 tested, under 10 active; AID 901; active = well fitted curve in the direction sought with a large enough effect in the signal ratio, not every such curve was filed as active; inconclusive = small, poorly fitted or top-dose-only effect, or a change in a side signal; inactive = no such curve, though single readings can be large or run the other way; the % refers to the signal ratio;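 also: cells stimulated with carbachol in lithium chloride buffer; plate controls were DMSO basal wells for no effect and reference inhibitor wells for full effect; higher means more IMPase inhibition seen as more IP1 and lower FRET ratio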
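Elevated IP1 in lysates lowers TR-FRET signal (665/620 ratio and 620 channel reported). Cells were CHO-M1, given carbachol (50 uM as added) plus 50mM LiCl, pH 7.4, 30 min, 37C; compounds titrated up to 46 uM; AC50 by Hill equation.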
An asterisk follows results filed as active; [ ] = dose if it differs, or a comment. The list is not random: actives were taken first. Their share in the collection is about 11%. Unless noted, calls follow the shape of the dose curve; as a rule, active = well fitted curve in the direction sought with a large enough effect; inconclusive = small, poorly fitted or top-dose-only effect, or another doubt; inactive = no such curve, though single readings can be large; an effect the other way counts as inactive or inconclusive. Unless noted, % is scaled to controls: 0 for no effect and ±100 for the full control effect.

What do the screens show for `Oc1ccc(Cl)cc1-c1cc(-c2ccco2)[nH]n1`?
PNC assembly inh: 70.6; HPGD block: 25.1µM*; 12-hLO inh: inconclusive; IMPase Li cell: 13.8%[38.3 µM]; ALDH1A1 inh: inconclusive; IMPase inh: 6.7

What do the screens show for `CCOC(=O)c1ccc(S(=O)(=O)Nc2cc(C(=O)O)ccc2Cl)cc1`?
IMPase Li cell: -6.1%; ALDH1A1 inh: 3.16µM*

How did CCc1ccc(-n2c(C)cc(/C=N/NC(=O)c3ccncc3)c2C)cc1 do in these assays?
IMPase Li cell: 9.7%; ALDH1A1 inh: 7.94µM*

What do the screens show for `O=C(CCCC(=O)N(CC(=O)NC1CCCC1)C1CCCC1)Nc1ccccn1`?
PNC assembly inh: -123.3*; HPGD block: -9.5%; 12-hLO inh: -3.3%; IMPase Li cell: -11.2%[38.3 µM]; ALDH1A1 inh: inconclusive; IMPase inh: 10.8

How did COc1cccc(-n2c(COc3ccccc3C)nnc2SCC(=O)O)c1 do in these assays?
PNC assembly inh: inconclusive; HPGD block: -25.4%; 12-hLO inh: -2.1%; IMPase Li cell: -11.3%[38.3 µM]; ALDH1A1 inh: 0.2%; IMPase inh: -3.8

Results for CCOC(=O)CN1C(=O)c2ccccc2C1=O ?
PNC assembly inh: inconclusive; HPGD block: -7.3%; 12-hLO inh: 4.2%; IMPase Li cell: 11.2%[38.3 µM]; ALDH1A1 inh: 5.3%; IMPase inh: -14.0

How did Cc1ccccc1Nc1nnc(SCc2nc3ccccc3c(=O)[nH]2)s1 do in these assays?
IMPase Li cell: -1.5%; ALDH1A1 inh: -0.2%

What do the screens show for `COC1=C(Nc2ccccc2)C(=O)c2ccccc2C1=O`?
PNC assembly inh: inconclusive; HPGD block: 10µM*; 12-hLO inh: -9.0%; IMPase Li cell: 71.5%; ALDH1A1 inh: 2.24µM*

What do the screens show for `CCN(CC)c1ccc(C2N(C(=O)N3CCOCC3)CCN2S(=O)(=O)c2ccc(C)cc2)cc1` (centres undefined)?
PNC assembly inh: inconclusive; HPGD block: -2.6%; 12-hLO inh: 1.6%; IMPase Li cell: 18.5%[38.3 µM]; ALDH1A1 inh: 7.94µM*; IMPase inh: 0.6

How did O=C(O)CC(=O)Nc1cc(Cl)ccc1O do in these assays?
PNC assembly inh: 7.9; HPGD block: 0.9%; 12-hLO inh: 4.3%; IMPase Li cell: 22.9%[38.3 µM]; ALDH1A1 inh: 0.8%; IMPase inh: -2.5

Results for COc1ccc(C(=O)Oc2cccnc2)cc1OC ?
PNC assembly inh: 28.0; HPGD block: -9.6%; 12-hLO inh: 0.6%; IMPase Li cell: 10.1%[38.3 µM]; ALDH1A1 inh: 10µM*; IMPase inh: 4.7

What do the screens show for `Cc1ccc(S(=O)(=O)NNC(=O)c2cccs2)c(C)c1`?
PNC assembly inh: -7.9; HPGD block: 2.1%; 12-hLO inh: -0.8%; IMPase Li cell: -9.6%; ALDH1A1 inh: 3.2%

Results for CC(=O)/C=C1/C(=O)Nc2ccccc21 ?
IMPase Li cell: 21.6%; ALDH1A1 inh: 3.16µM*

How did Cc1nc2ccc(Cl)cn2c1C(=O)NN do in these assays?
IMPase Li cell: 3.5%; ALDH1A1 inh: 2µM*

What do the screens show for `COc1ccc(-n2c(C)cc(C(=O)CN3C(=O)c4ccccc4C3=O)c2C)cc1`?
PNC assembly inh: inconclusive; HPGD block: -10.9%; 12-hLO inh: 4.1%; IMPase Li cell: 7.5%; ALDH1A1 inh: inconclusive; IMPase inh: 1.0

Results for CCOC(=O)c1c(Nc2ccc(C)c(C)c2)nnc(-c2ccccc2)c1-c1ccccc1 ?
IMPase inh: -0.5

How did Cc1ccc2c(c1)/C(=N/O)CCS2 do in these assays?
PNC assembly inh: inconclusive; HPGD block: -7.7%; 12-hLO inh: -3.4%; IMPase Li cell: -1.1%[38.3 µM]; ALDH1A1 inh: 3.0%; IMPase inh: -8.4

How did COc1ccc(C(=O)Nc2ccc3oc(-c4ccc5ccccc5c4)nc3c2)cc1Br do in these assays?
IMPase inh: -7.1

Results for CCc1nc(SCC(=O)c2cc(C)ccc2C)n[nH]1 ?
PNC assembly inh: inconclusive; HPGD block: 39.8µM*; 12-hLO inh: -12.9%; IMPase Li cell: 15.4%[38.3 µM]; ALDH1A1 inh: inconclusive; IMPase inh: -7.4

How did OC[C@H](S)CS do in these assays?
HPGD block: -10.0%; 12-hLO inh: -7.2%[11.4 µM]; IMPase Li cell: 16.8%; ALDH1A1 inh: 0.1µM*

How did COc1ccc(NC(=S)Nc2ccccc2)cc1 do in these assays?
HPGD block: -1.2%; 12-hLO inh: 1.1%[11.4 µM]; IMPase Li cell: 2.3%; ALDH1A1 inh: 4.3%[13.5 µM]

What do the screens show for `CCOC(=O)c1cc(-c2ccc(C#N)cc2)nc2c1c(C)nn2CCC#N`?
PNC assembly inh: -111.3*; HPGD block: inconclusive; 12-hLO inh: 7.1%; IMPase Li cell: inconclusive; ALDH1A1 inh: inconclusive; IMPase inh: 3.2

Results for COC/C=C/C1=CC2=CC(=O)C(C)(OC(=O)CCc3ccccc3)C(=O)C2=CO1 (centres undefined) ?
HPGD block: -5.3%; 12-hLO inh: 7.3%; IMPase Li cell: 7.5%; ALDH1A1 inh: 7.2%

What do the screens show for `COc1ccc(CCNC(=O)CCCOc2ccc(C)cc2)cc1OC`?
PNC assembly inh: 15.4; HPGD block: -22.4%; 12-hLO inh: 8.1%; IMPase Li cell: -0.2%; ALDH1A1 inh: 28.2µM*

What do the screens show for `CCOC(=O)c1ccccc1NS(=O)(=O)c1ccc(S(=O)(=O)N2CCCC2)cc1`?
PNC assembly inh: inconclusive; HPGD block: -12.5%; 12-hLO inh: -3.5%; IMPase Li cell: 43.2%[38.3 µM]; ALDH1A1 inh: 22.4µM*; IMPase inh: 3.6

What do the screens show for `Cc1ccc(Cn2nnc3c(=O)n(CC(=O)NCc4ccc5c(c4)OCO5)cnc32)cc1`?
PNC assembly inh: 25.3; HPGD block: -8.7%; 12-hLO inh: -0.3%; IMPase Li cell: 8.2%; ALDH1A1 inh: 13.0%; IMPase inh: -1.3

What do the screens show for `Cn1c(=O)n(CC(=O)N2CCN(c3nnc(-c4ccccc4)c4ccccc34)CC2)c2ccccc21`?
PNC assembly inh: -7.8; HPGD block: -3.4%; 12-hLO inh: -2.3%; IMPase Li cell: -2.6%[38.3 µM]; ALDH1A1 inh: -6.0%; IMPase inh: -0.5

Results for O=C(NCCc1ccc(F)cc1)C1CCCCC1 ?
IMPase Li cell: 2.5%; ALDH1A1 inh: 8.5%

Results for CC(=O)OC[C@@H]1O[C@H](CCO/N=C(\C)CCC(=O)OC[C@@H]2O[C@H](C#Cc3ccccc3)C=C[C@@H]2Oc2ccc(C)cc2)C=C[C@@H]1OC(C)=O ?
ALDH1A1 inh: 17.7%[13.5 µM]

How did CCOc1cc(/C=C2/C(=O)N(c3ccccc3)N=C2C)ccc1OC(=O)c1ccco1 do in these assays?
PNC assembly inh: -21.5; HPGD block: 8.91µM*; 12-hLO inh: -11.8%; IMPase Li cell: 12.3%[38.3 µM]; ALDH1A1 inh: inconclusive; IMPase inh: 11.6

What do the screens show for `COCCN=c1scc(-c2cccs2)n1/N=C/c1ccc(O)c(O)c1O`?
PNC assembly inh: inconclusive; 12-hLO inh: inconclusive; ALDH1A1 inh: 1.12µM*; IMPase inh: 4.8

Results for O=C(OC(C(=O)Nc1cccc(C(F)(F)F)c1)c1ccccc1)C1CCCCC1 (centres undefined) ?
PNC assembly inh: -22.5; HPGD block: -22.9%; 12-hLO inh: -11.9%; IMPase Li cell: 13.5%; ALDH1A1 inh: 14.1µM*; IMPase inh: 13.8
